Screening results from PubChem BioAssay.
Most compounds without a hit are left out; they make up all but 9.2% or so of the library.
ELG1 genotoxic: induces genotoxicity in HEK293T cells with luciferase-tagged ELG1. 1.3% of 330,000 active. HEK293T ELG1-luciferase reporter, luminescence, 16 h. Potency, µM (titrated, usually from 46 µM), inactives show at the highest dose activity change, positive = activation, hits mostly activators; also: % of control where 0% means no effect; nearly all actives have a fitted effect of over 60% in size
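Luminescence read-out: rising ELG1-luciferase signal, reflecting elevated ELG1 protein under genetic stress, flags genotoxic compounds. Cells were treated for 16 hr at 37 °C before ONE-Glo detection.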
FLuc modulator: firefly luciferase modulation, counter-screen for miR-21 project; P08659; purified FLuc, Km substrates, luminescence inhibition; Potency, µM (titrated, usually from 57.5 µM), for the others: top-dose activity change, negative = inhibition, actives largely listed as inhibitors; 6.9% of 360,000 active; AID 588342;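 also: plate controls were vehicle for no effect and reference inhibitor for full effect; nearly all actives have a fitted effect of over 55% in size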
Target sequence (P08659 whole entry, looked up): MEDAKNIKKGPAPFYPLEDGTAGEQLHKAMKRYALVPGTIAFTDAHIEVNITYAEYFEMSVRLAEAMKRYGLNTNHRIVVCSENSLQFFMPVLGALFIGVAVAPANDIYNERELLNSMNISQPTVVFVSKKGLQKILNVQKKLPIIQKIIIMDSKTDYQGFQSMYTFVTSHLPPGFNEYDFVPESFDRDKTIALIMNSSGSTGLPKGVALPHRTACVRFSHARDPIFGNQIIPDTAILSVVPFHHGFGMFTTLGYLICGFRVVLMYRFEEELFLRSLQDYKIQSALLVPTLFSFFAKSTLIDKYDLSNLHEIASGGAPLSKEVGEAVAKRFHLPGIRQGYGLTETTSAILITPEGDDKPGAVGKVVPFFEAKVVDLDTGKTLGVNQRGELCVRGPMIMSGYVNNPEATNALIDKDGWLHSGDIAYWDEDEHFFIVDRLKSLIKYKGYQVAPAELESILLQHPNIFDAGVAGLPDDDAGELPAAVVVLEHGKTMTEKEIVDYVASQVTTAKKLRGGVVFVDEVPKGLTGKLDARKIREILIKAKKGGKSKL
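Purified P. pyralis luciferase, 10 nM final, with Km-level 10 uM D-luciferin and 10 uM ATP in 50 mM Tris acetate pH 7.5, 10 mM Mg acetate, 0.01% Tween-20, 0.05% BSA; 6-point qHTS titration about 60 µM downward; luminescence read.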
NPC1 promoter act: activators of NPC1 promoter | 2.4% of 320,000 active | Potency, µM (doses to about 9.22 µM), for the others: at the top dose activation, actives largely listed as activators | Huh7 NPC1 promoter luciferase reporter, 24 h; also: % of control where 0% means no effect; nearly all actives have a fitted effect of over 60% in size
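Readout is luciferase luminescence, reflecting NPC1 promoter activation in stably transfected Huh7 cells after 24 h compound exposure at 37 °C in reduced-serum medium with 10% FBS.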
Rab9 promoter act: activates the Rab9 promoter; Potency, µM (doses to about 9.22 µM), without a hit: at the top dose activation, negative = inhibition, hits mostly activators; 2.8% of 320,000 active; Huh7 Rab9 promoter-luciferase reporter, luminescence, 24 h; also: % of control where 0% means no effect; nearly all actives have a fitted effect of over 60% in size
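Luminescence read-out: Huh7 cells stably expressing Rab9-luciferase, treated 24 h with compound at 37 °C, then lysed with luciferase reagent for 10 min at ambient before reading.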
SMN2 splice up: SMN2 splice variant enhancement | HEK293 SMN2-luciferase splicing reporter, luminescence, 30-36 h | AID 1458 | Potency, µM (top dose mostly 46.1 µM), inactives show at the highest dose activity change, positive = activation, hits mostly activators | 2.8% of 210,000 active; also: % of control where 0% means no effect; nearly all actives have a fitted effect of over 55% in size
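qHTS luciferase splicing reporter: luminescence rises when SMN2 exon 7 is included in transfected HEK293 cells. Compound exposure lasted 30-36 h at 37C, with 4.5 mM final sodium butyrate as control, followed by a ONE-Glo read.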
ELG1 repair inh: blocks ELG1-dependent DNA repair in HEK293T cells; HEK293T ELG1-luciferase reporter, luminescence, 16 h; DNA damage induced by 5-fluorouridine; Potency, µM (titrated, usually from 46.1 µM), inactives show at the top dose activity change, negative = inhibition, usual class: inhibitors; 2.3% of 330,000 active; AID 504467; also: % is scaled to controls: 0 for no effect and ±100 for the full control effect; nearly all actives have a fitted effect of over 55% in size
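Cells (2,000 per well) received 5-fluorouridine plus test compound or DMSO and were incubated 16 hr at 37 °C, 5% CO2. Luciferase activity was read by luminescence 30 min after ONE-Glo addition; signal suppression marked inhibition of damage-induced ELG1 function.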
Active calls of the source: *; ? = inconclusive; . = no result given; [ ] = dose if it differs, or a comment. Calls follow the shape of the dose curve; as a rule, active = well fitted curve in the direction sought with a large enough effect; inconclusive = small, poorly fitted or top-dose-only effect, or another doubt; inactive = no such curve, though single readings can be large; an effect the other way counts as inactive or inconclusive. Potency is read from the fitted curve at half-maximal effect.

SMILES	ELG1 genotoxic	FLuc modulator	NPC1 promoter act	Rab9 promoter act	SMN2 splice up	ELG1 repair inh
CCOC(=O)c1c(N)sc(C(=O)Nc2ccccc2F)c1C	?	1.9µM*	2.5µM*	0.4µM*	8.9µM*	?
NC(=S)NC(=O)/C=C/c1ccccc1	-2%	-18%	1%	0%	10%	?
CCC(C)N(C(=O)CSc1nc(-c2ccccc2)cs1)C1CCS(=O)(=O)C1 (stereo not given)	-4%	17µM*	1%	-5%	-25%	-3%
Cc1ccc(C(=O)OCC(=O)c2ccc(Cl)s2)s1	?	2.7µM*	1%	21%	.	?
O=C(NNC(=O)c1ccccc1F)c1ccc(NS(=O)(=O)c2ccc(F)cc2)cc1	1%	-1%	0%	-6%	.	4%
COc1ccccc1NC(=O)N1CCC(c2nc3cc(C)c(C)cc3[nH]2)CC1	?	?	-8%	-26%	12%	11%
CNc1nc(-c2ccc3c(c2)CCN3C(=O)c2ccccc2C)cs1	?	7.6µM*	4µM*	2.2µM*	22µM*	?
NS(=O)(=O)c1ccc(CCNC(=O)c2cc([N+](=O)[O-])ccc2N2CCOCC2)cc1	1%	0%	0%	-2%	.	4%
Nc1nc2sc3c(c2cc1C(=O)N1CCOCC1)CCCC3	3%	17µM*	8%	10%	4%	?
CCOc1ccc(Br)cc1S(=O)(=O)Nc1cccc(S(=O)(=O)N(C)c2ccccc2)c1	-2%	-11%	-2%	-2%	-6%	-7%
CCOC(=O)c1c(C)[nH]c(CCC(=O)NCc2cccc(OC)c2)c1C	.	-6%	.	.	.	.
Cc1coc2cc3oc(=O)c(CC(=O)N[C@@H](CC(C)C)C(=O)O)c(C)c3cc12	0%	2%	1%	-4%[1.84 µM]	.	2%
O=C1CCC(=O)N1CCCCCc1nc(-c2ccccc2)no1	21µM*	?	18%	?	-4%	?
Cc1ccccc1N/C(SCc1ccc(Cl)cc1)=C(/C#N)C(=O)NCc1ccco1	0%	1%	-6%	6%	-18%	?
O=C(O)c1ccc(N=Cc2c(O)ccc3ccccc23)cc1	1%	30µM*	2%	3%	.	1%
Cc1ccc(N(C(=O)c2csnn2)C(C(=O)NC2CCCCC2)c2ccccn2)cc1C (stereo not given)	1%	0%	-1%	-2%	.	-3%
NNC(=O)c1nn(-c2ccc(Cl)cc2)cc1O	1%	13µM*	?	?	.	-12%
N/C(=N\OC(=O)c1cccc(Cn2cc(C(F)(F)F)ccc2=O)c1)c1ccc(Cl)cc1	-4%	15µM*	22%	1%	.	-14%
O=C(c1ccco1)N1CCN(C(=S)Nc2ccccc2C(F)(F)F)CC1	-12%	-1%	1%	1%	.	21µM*
CCOC(=O)N/N=C/C(Cl)=C/c1ccccc1	?	17µM*	?	?	?	?
CCN(Cc1cnn(C)c1)C(=O)c1ccc2nc(Cc3cccc(Cl)c3)oc2c1	-2%	2%	1%	-4%	.	0%
CC(C)C(=O)OC/C(O)=C(\C#N)c1nc2ccccc2[nH]1	-1%	-7%	-4%	-6%	11%	-9%
CC(C)Oc1ccc(C(=O)NCC(=O)OCC(=O)N(C)Cc2cccs2)cc1	-1%	15µM*	-9%	0%	11%	-16%
O=C(NOCc1ccccc1)c1ccc([N+](=O)[O-])cc1	?	3.8µM*	?	1.3µM*	.	?
Clc1ccc(N2CCN(c3ncnc4c3nc3n4CCCC3)CC2)cc1	.	-8%	.	.	.	.
SMILES	ELG1 genotoxic	FLuc modulator	NPC1 promoter act	Rab9 promoter act	SMN2 splice up	ELG1 repair inh
NCc1ccccc1CS(=O)(=O)N1CCOCC1	2%	.	.	.	.	-3%
Cc1[nH]n(C(N)=S)c(=O)c1N=Nc1cccc(Cl)c1	?	5.4µM*	?	?	.	?
CNS(=O)(=O)c1cccc(C(=O)OCc2cc(=O)n3cc(Br)ccc3n2)c1	-1%	0%	0%	-3%	-1%	-19%
CCOC(=O)CCn1nc(C)c2c(C)n(-c3ccccc3)nc2c1=O	.	4%	.	.	6%	.
CCC(=O)c1ccc(OCC(=O)OCC(=O)N2CCc3ccccc32)cc1	0%	9%	-4%	-7%	.	7%
CN(C(=O)c1cccs1)c1ccc(OCC(=O)Nc2ccc(C(=O)O)cc2)cc1	1%	17µM*	-3%	0%	.	17%
COc1cccc(NC(=O)c2sc3nc(C)c(C(=O)Nc4ccc(C)cc4C)c(-c4ccc(Br)cc4)c3c2N)c1	.	-5%	.	.	13µM*	.
CCOC(=O)c1c(NC(=O)CN2CCCc3ccccc32)sc(C)c1C	?	?	-2%	2%	-18%	?
Cc1nnc(NC(=O)CSc2nnc(CC(=O)Nc3ccccc3F)n2C)s1	4%	1%	0%	-4%	.	22%
O=C(COC(=O)/C=C/c1ccco1)Nc1cccc([N+](=O)[O-])c1	0%	8%	-3%	2%	-12%	2%
O=c1[nH]c(Nc2nc3ccccc3o2)nc2c1CCCC2	?	1.5µM*	0.32µM*	0.32µM*	3.5µM*	?
O=C(Cn1cnc2c(cnn2-c2ccc(F)cc2)c1=O)N1CCN(c2ccccc2F)CC1	-4%	2%	-3%	-7%	-60%	18µM*
Cc1nc2ccccc2nc(C)c1=NOCc1cccc(F)c1	-6%	-11%	-2%	-1%	20µM*	?
O=C(CCC(=O)N1CCSc2ccccc21)NCc1ccccc1Cl	.	8%	.	.	-8%	.
C=CCC1C=C(C)CC(CC=C)N1 (stereo not given)	4%	1%	-4%	0%	3%	16%
Cc1ccc(NC(=O)c2cccc(NC(=O)/C=C/c3ccco3)c2)cc1C	0%	1.9µM*	?	3.2µM*	18µM*	?
Cc1ccc(C)c(OCC(=O)O/N=C(\N)c2ccccn2)c1	?	17µM*	3.2µM*	?	?	?
Cc1oc2cc(O)ccc2c(=O)c1-c1cnn(-c2ccccc2)c1	-1%	?	-2%	-2%	-9%	17%
Cn1c(=O)c(=O)n(C)c2cc(S(=O)(=O)N3CCC(Cc4ccccc4)CC3)ccc21	1%	8%	-4%	5%	19%	3%
O=C(c1cc(Sc2ccc(Cl)cc2)nc2ccccc12)N1CCN(c2ccccn2)CC1	-21%	-5%	-2%	-5%	-39%	?
CCN(CC)S(=O)(=O)c1ccc(NCCc2ccccn2)nc1	-1%	2%	-2%	5%	.	7%
